According to PubChem BioAssay (Tox21):
Inconclusive results are not listed. Activity calls are given as the source filed them. Unless noted, calls come from the whole dose curve; as a rule, active = well fitted curve in the direction sought with a large enough effect in the repeat runs; inconclusive = weak or mixed curves; inactive = no such curve, though single readings can be large; an effect the other way counts as inactive or inconclusive.

Columns and labels:
[1] = qHTS assay for small molecule agonists of the p53 signaling pathway (AID 651631; calls by dose curve; note: nearly all actives have a fitted effect of over 15% in size)
In short: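 p53RE-bla HCT-116 cells; compounds 16 h, 37 °C; LiveBLAzer B/G FRET substrate 2 h RT; fluorescence intensity read-out, qHTS format.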

[2] = qHTS assay for small molecules that induce genotoxicity in human embryonic kidney cells expressing luciferase-tagged ATAD5 (AID 651632); note: nearly all actives have a fitted effect of over 15% in size
In short: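 Quantitative HTS in HEK293T expressing luciferase-tagged ATAD5, whose levels rise upon DNA damage. Exposure ran 16 hr at 37C and 5% CO2, with luminescence read 30 min after Amplite addition at room temperature.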

[3] = qHTS assay for small molecule agonists of the p53 signaling pathway - cell viability (AID 651633; calls by dose curve;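 note: p53RE-bla HCT reporter cells with a stable beta-lactamase p53 reporter; series mostly up to about 83 µM; nearly all actives have a fitted effect of over 30% in size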)
In short: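 Viability counter-read: CellTiter-Glo luminescence (30 min, room temperature) in the same p53RE-bla plates. These plates had been exposed to compounds for 16 h at 37 C.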

[4] = qHTS assay for small molecules that induce genotoxicity in human embryonic kidney cells expressing luciferase-tagged ATAD5 - cell viability (AID 651634; calls by dose curve; note: nearly all actives have a fitted effect of over 25% in size)
In short: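 After 15.5 hr incubation with compound at 37C, 5% CO2, HEK293T ATAD5-luciferase cells received CellTiter-Fluor reagent; fluorescence intensity was quantified following 30 min at 37C.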

[5] = qHTS assay for small molecule disruptors of the mitochondrial membrane potential - cell viability (AID 720634; calls by dose curve;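 note: human HepG2 liver cancer cells; series mostly up to about 83 µM; nearly all actives have a fitted effect of over 20% in size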)
In short: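 ATP-based luminescent viability readout (CellTiter-Glo, 30 min, room temperature) in HepG2 cells multiplexed with the m-MPI membrane potential dye; compound exposure lasted 1 hr at 37 C.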

[6] = qHTS assay to test for compound auto fluorescence at 535 nm (green) in HepG2 cells (AID 720675)
[7] = qHTS assay to test for compound auto fluorescence at 460 nm (blue) in HEK293 cells (AID 720678)
In short: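 Auto fluorescence in the blue band was quantified as triamterene equivalency. HEK293 cells were seeded at 2,000/well, dosed after a 4-5 hr attachment, and kept overnight at 37C before the 405/460 nm reading.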

[8] = qHTS assay to test for compound auto fluorescence at 590 nm (red) in HEK293 cells (AID 720679)
In short: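 Autofluorescence equivalency to Rose Bengal sodium, 540/590nm, in HEK293 cells exposed overnight to 23 nL compound per well.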

[9] = qHTS assay to test for compound auto fluorescence at 535 nm (green) in HEK293 cells (AID 720680)
[10] = qHTS assay to test for compound auto fluorescence at 460 nm (blue) in HEK293 cell free culture (AID 720681)
In short: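 Blue fluorescence (Ex 405/Em 460 nm, triamterene-equivalent) was read immediately after pin transfer of compound or DMSO into medium (DMEM, 10% FBS) without cells.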

[11] = qHTS assay to test for compound auto fluorescence at 590 nm (red) in HEK293 cell free culture (AID 720683)
In short: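 Red-channel autofluorescence of compounds in culture medium (DMEM, 10% FBS), no cells, measured at 540/590 nm. Rose Bengal sodium is the reference fluorophore for equivalence.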

[12] = qHTS assay to test for compound auto fluorescence at 590 nm (red) in HepG2 cell free culture (AID 720684)
In short: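 No cells present: MEM + 10% FBS only. Compound pinned in, red label read (540/590 nm). Activity = fluorescence equivalent to Rose Bengal sodium.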

[13] = qHTS assay to test for compound auto fluorescence at 460 nm (blue) in HepG2 cell free culture (AID 720685)
In short: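 Cell-free plates of MEM plus 10% FBS received 23 nL compound or DMSO vehicle; blue-channel (405/460 nm) intensity scored against triamterene as reference fluorophore.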

[14] = qHTS assay to test for compound auto fluorescence at 535 nm (green) in HepG2 cell free culture (AID 720686)
[15] = qHTS assay to test for compound auto fluorescence at 460 nm (blue) in HepG2 cells (AID 720687)
In short: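 Blue-channel autofluorescence (Ex/Em 405/460 nm, triamterene-equivalent) was measured after 1 hr compound exposure at 37 C, 5% CO2. Cells were HepG2, plated overnight at 37 C in MEM plus 10% FBS.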

[16] = target: Glucocorticoid receptor (Homo sapiens) (UniProt P04150); test: qHTS assay to identify small molecule agonists of the glucocorticoid receptor (GR) signaling pathway (AID 720691; active = well fitted activation curve with a large enough effect in the signal ratio in the repeat runs, not every such curve was filed as active; the % refers to the signal ratio)
In short: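 Cells: GR-bla HeLa, endogenous GR with stably integrated GRE-beta-lactamase reporter. Treatment 18 h, 37 C, compounds delivered in DMSO. Detection via LiveBLAzer B/G FRET substrate, 2 h RT, fluorescence intensity.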

[17] = target: Glucocorticoid receptor (Homo sapiens) (UniProt P04150); test: qHTS assay to identify small molecule antagonists of the glucocorticoid receptor (GR) signaling pathway (AID 720692; active = well fitted inhibition curve with a large enough effect in the signal ratio in the repeat runs, not every such curve was filed as active; the % refers to the signal ratio)
In short: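 Quantitative HTS in antagonist format: HeLa cells expressing endogenous GR and a stably integrated GRE-bla reporter, stimulated with 5 nM dexamethasone (final) alongside test compounds for 18 h.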

[18] = qHTS assay to test for compound auto fluorescence at 590 nm (red) in HepG2 cells (AID 720674)
In short: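 Red autofluorescence (Ex/Em 540/590 nm, Rose Bengal sodium equivalents) was measured in HepG2 cells, 2,000 per well in MEM plus 10% FBS, plated overnight at 37 C. Readings were taken 1 hr after adding 23 nL compound or DMSO, at 37 C and 5% CO2.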

[19] = qHTS assay to test for compound auto fluorescence at 535 nm (green) in HEK293 cell free culture (AID 720682)
In short: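 Cell-free medium (DMEM, 10% FBS) receives compound or DMSO by pintool. Plate read directly at Ex 485/Em 535 nm. Signal converted to fluorescein equivalency.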

[20] = qHTS assay for small molecule disruptors of the mitochondrial membrane potential (AID 720635)
In short: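 Mitochondrial membrane potential tracked with Mito-MPS dye, red aggregates (ex 540/em 590 nm) against green monomers (ex 490/em 535 nm). Compound treatment 1 hr at 37C, dye 30 min in HepG2.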

Measured: Potency

Sequence of Glucocorticoid receptor (Homo sapiens) (P04150 whole entry, looked up): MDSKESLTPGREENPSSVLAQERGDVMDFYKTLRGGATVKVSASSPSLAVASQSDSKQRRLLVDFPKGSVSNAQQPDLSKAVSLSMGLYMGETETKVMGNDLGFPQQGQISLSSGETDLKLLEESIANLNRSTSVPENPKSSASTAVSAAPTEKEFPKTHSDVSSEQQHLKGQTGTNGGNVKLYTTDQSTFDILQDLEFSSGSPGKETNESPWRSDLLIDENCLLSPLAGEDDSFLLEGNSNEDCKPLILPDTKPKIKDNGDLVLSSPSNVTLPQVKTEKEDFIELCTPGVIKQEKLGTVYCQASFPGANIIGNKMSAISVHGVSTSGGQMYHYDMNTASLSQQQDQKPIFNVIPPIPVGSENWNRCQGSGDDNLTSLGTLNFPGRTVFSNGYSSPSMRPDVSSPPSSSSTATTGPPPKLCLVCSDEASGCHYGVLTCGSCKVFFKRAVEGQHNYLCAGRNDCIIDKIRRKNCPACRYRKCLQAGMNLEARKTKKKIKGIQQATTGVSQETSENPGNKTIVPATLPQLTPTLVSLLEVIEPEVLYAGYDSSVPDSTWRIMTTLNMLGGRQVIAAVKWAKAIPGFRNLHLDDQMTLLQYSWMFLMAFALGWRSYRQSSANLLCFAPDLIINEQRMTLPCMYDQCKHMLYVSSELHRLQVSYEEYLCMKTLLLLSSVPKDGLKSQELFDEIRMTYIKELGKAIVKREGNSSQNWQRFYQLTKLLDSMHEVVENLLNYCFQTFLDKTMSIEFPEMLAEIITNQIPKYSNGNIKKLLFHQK

NC(=O)c1ccc([N+](=O)[O-])cc1
not listed: [18] | [19] | [20]
inactive: all other assays above

C=C(C)C(=O)OCCCCCCCC(C)C
not listed: [5] | [17] | [20]
inactive: all other assays above

CC/C=C\CCOC(C)=O
not listed: [14] | [20]
inactive: all other assays above

CCn1nc(C(=O)O)c(=O)c2cc3c(cc21)OCO3
not listed: [4] | [20]
inactive: all other assays above

O=[N+]([O-])c1ccc(F)cc1F
not listed: [3] | [6] | [16] | [17]
inactive: all other assays above

N[C@@H](C(=O)N[C@@H]1C(=O)N2C(C(=O)O)=C(Cl)CS[C@H]12)c1ccccc1
not listed: [6] | [17] | [20]
inactive: all other assays above

CN(C)CCCNCCCN(C)C
not listed: [5] | [18] | [19] | [20]
inactive: all other assays above

ClC(Cl)(Br)Br
not listed: [18] | [20]
inactive: all other assays above

C/C=C(\C)C#N
not listed: [6] | [16] | [17] | [20]
inactive: all other assays above

O=S(O)CO
not listed: [3] | [16] | [17]
inactive: all other assays above

CC(=O)CC(C)(C)C1CCCCC1
not listed: [6] | [16] | [17] | [19] | [20]
inactive: all other assays above

CN1CCN(c2cc3c(cc2F)c(=O)c(C(=O)O)cn3-c2ccc(F)cc2)CC1
not listed: [5] | [6] | [8] | [14] | [17] | [19] | [20]
inactive: all other assays above

N=C(N)c1ccccc1
not listed: [15] | [16] | [17] | [18] | [19] | [20]
inactive: all other assays above

O=C(O)Cc1ccc(CCNS(=O)(=O)c2ccc(Cl)cc2)cc1
not listed: [6] | [20]
inactive: all other assays above

CC(=O)Nc1ccc(S(N)(=O)=O)cc1
not listed: [18] | [20]
inactive: all other assays above

CCCCCCCCCCCC
not listed: [3] | [8]
inactive: all other assays above

CCCCCOC(=O)CCCCC
not listed: [6] | [17] | [20]
inactive: all other assays above
